Compounds with a hit are over-represented: about 2.1% of the library has one in this group of screens.
CCHFV vOTU inh: blocks the CCHF virus ovarian tumor domain protease; AID 651958; inhibition, % at 11.5 µM; CCHFV vOTU protease, Pep-AMC fluorescence; hit rate 0.55% among 370,000; in the data active = inhibition above about 30%; also: 0% = vehicle wells with enzyme and 100% = no enzyme wells
PfHsp40 rescue: restores yeast growth despite PfHsp40 toxicity; S. cerevisiae expressing PfHsp40, growth rescue, ATP luminescence; growth rescue, % at 12.5 µM; AID 504582; hit rate 0.68% among 340,000; in the data active = growth rescue above about 28%, passing the limit was not always enough; inconclusive = no clear call, values can overlap the other calls;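 also: yeast W303a lacking pdr1 and pdr3 grown in galactose medium; growth measured after three days at 30 °C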
ugtP null kill: compounds lethal to S. aureus RN4220 ugtP deletion mutant; OD600 growth, 16 h; growth inhibition, % (no concentration beside the values); hit rate 0.54% among 330,000; AID 1259309; in the data active = growth inhibition above about 68%;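 also: plate controls were untreated wells for no effect and antibiotic for full effect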
PrPC surface inh: reduces human prion protein on the cell surface; hit rate 0.43% among 370,000; AID 720596; inhibition, % at 13.8 µM; cell surface PrPC, TR-FRET read-out; P04156; in the data active = inhibition above about 24%; also: 0% = median of the test wells and 100% = reference compound wells
PrP 5UTR inh: inhibition of PrP 5' UTR reporter expression; inhibition, % (concentration not given with the values); hit rate 0.35% among 340,000; cell-based PrP 5' UTR mRNA reporter, plate reader; AID 488862; in the data active = inhibition above about 52%; also: 0 = median of the neutral control wells
RN4220 kill: S. aureus RN4220 growth inhibition | hit rate 0.33% among 330,000 | inhibition, % (no concentration beside the values) | OD600, 16 h; in the data active = inhibition above about 85%;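 also: plate controls were untreated cells for no effect and reference antibiotic for full effect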
* marks the source's active call; other numbers are inactive results; ? = inconclusive; · = no result given.

SMILES	CCHFV vOTU inh	PfHsp40 rescue	ugtP null kill	PrPC surface inh	PrP 5UTR inh	RN4220 kill
Cc1ccc(C=NNc2ccc(C(=O)O)cc2)o1	·	·	8	·	·	4
Cc1csc(N/N=C/c2ccc(O)c([N+](=O)[O-])c2)n1	9	0	·	-10	-21	·
COC(=O)c1c(NS(=O)(=O)c2ccc3ccccc3c2)sc2c1CCCC2	16	0	78	11	-17	87*
Nc1ccccc1O	·	60*	-5	·	-16	9
COC(=O)C(C)C1C[C@@]1(C)C(NC(=O)OCc1ccccc1)c1ccccc1 (stereo partly specified)	·	·	-1	·	·	5
NC(=O)C1(NC(=O)C2CC3(CC(c4cccc(NC(=O)C5CCC(=O)N5)c4)=NO3)CN2C(=O)c2cnccn2)CC1 (stereo unspecified)	·	·	-2	·	·	1
O=C(NC(=S)Nc1cccnc1Cl)c1ccc(Cl)cc1	13	11	88*	5	-79	5
Cc1ccccc1Cn1cccc1C=C1C(=N)N2C=CSC2=NC1=O	·	·	-12	·	·	2
O=S(=O)(c1ccc(Cl)cc1)N1CCN(Cc2ccc(O)c3ncccc23)CC1	-5	102*	12	2	23	-3
CCCCc1c(C)nc2ccc(Br)cc2c1SCCC#N	·	·	1	·	·	-2
O=C(c1ccc(CS(=O)Cc2ccc(Cl)cc2)o1)N1CCN(c2ccccc2F)CC1 (stereo unspecified)	10	0	99*	1	0	-10
CCOc1ccc(C(C)=O)cc1COC(=O)c1ccccc1C(=O)N(C)Cc1ccccc1	13	96*	12	-4	-6	10
CCOC(=O)OC(C)OC(=O)C1N2C(=O)C(NC(=O)C(N)c3ccccc3)C2SC1(C)C (stereo unspecified)	·	·	100*	·	·	101*
Cc1cc(C(=O)Nc2cccc3c2OC(CN(C)CC2CC2)C(C)CN(C(C)CO)C3=O)n(C)n1 (stereo unspecified)	·	·	-11	·	·	5
c1ccc(Nc2cccc(Nc3ccccc3)c2)cc1	-9	69*	-21	-5	-60	-16
CCCCCCCCOC(=O)c1c(CSC(=N)N)n(C)c2cc(Br)c(OC(C)=O)cc12	27	·	101*	1	·	100*
CN(C)c1ccc(C=NNC(=O)CCCCCNC(=O)c2ccccc2)cc1	·	·	12	·	·	3
COc1cccc(N2CCN(C(=O)c3ccc(CS(=O)c4ccccc4Cl)o3)CC2)c1 (stereo unspecified)	11	0	·	6	35	·
COc1cc(/C=C/c2nc(-c3ccccc3O)n[nH]2)cc(OC)c1OC	-10	42*	-11	-10	-61	1
COc1cc(C=NNC(=O)COc2ccc(Cl)cc2)ccc1OS(=O)(=O)c1ccc(C)cc1	·	·	-37	·	·	-1
O=C(C=Cc1cccc(F)c1)Nc1nccs1	·	·	-1	·	·	7
Cc1nn2c(-c3ccncc3)nnc2c2ccccc12	9	57*	0	-7	-18	5
Clc1ccccc1CN1CCN(N=Cc2ccncc2)CC1	·	·	2	·	·	2
COc1ccc(-c2ccc3c(c2)OC(=Cc2ccsc2)C3=O)cn1	·	·	-26	·	·	6
CCn1cc(C(=O)O)c(=O)c2cc(F)c(N3CCN(S(=O)(=O)c4ccc(NC(C)=O)cc4)CC3)cc21	-8	3	99*	-2	-16	99*
SMILES	CCHFV vOTU inh	PfHsp40 rescue	ugtP null kill	PrPC surface inh	PrP 5UTR inh	RN4220 kill
CCCC(=O)NC(=S)Nc1ccc(NC(=O)c2cccs2)cc1	-10	-1	72	9	-38	3
Cc1ccc(C(=O)NC(=S)Nc2ccc(Oc3ccc(Cl)cc3)cc2)cc1	-14	-1	66	4	-10	4
Oc1c(C(c2ccccc2)N2CCOCC2)ccc2ccccc12 (stereo unspecified)	12	5	87*	2	-13	25
COc1ccccc1-c1cc(=O)c2c(O)ccc([N+](=O)[O-])c2o1	3	-1	23	-4	-8	25
CC1CN(C(C)CO)C(=O)c2cc(NC(=O)NC3CCCCC3)ccc2OC1CN(C)C(=O)Nc1ccccc1 (stereo unspecified)	·	·	-1	·	·	1
O=C(NN=Cc1ccccc1C(=O)O)c1cc(-c2ccc3c4c(cccc24)CC3)n[nH]1	·	·	-11	·	·	14
O=C(CSc1nc2ccccc2c(=O)n1-c1ccccc1)N1CCc2ccccc2C1	-7	-1	9	-6	-11	-1
Oc1ccccc1-c1cc(-c2ccc3c(c2)OCCO3)n[nH]1	-7	476*	19	-3	-32	29
O=c1oc2ccccc2c(O)c1Cc1cc(Cl)c2cccnc2c1O	0	?	98*	-6	-19	94*
O=C(Nc1nnc(-c2ccc3c(c2)CCCC3)o1)c1ccc(Cl)cc1Cl	9	-2	100*	3	-15	99*
O=C(NN=Cc1ccc(-c2ccc(S(=O)(=O)Nc3ncccn3)cc2)o1)c1cc2ccccc2cc1O	·	·	5	·	·	1
CC(Oc1ccc(Cl)cc1Cl)C(=O)NC(=S)N1CCc2ccccc21 (stereo unspecified)	10	0	98*	8	11	99*
CC(C)CC1CN=C(Nc2ccccc2)N1CCCCc1ccccc1 (stereo unspecified)	·	·	-1	·	·	2
CC(C)CC(CN1C(=O)C(=O)NCC1CC(C)C)NC(=O)Cc1ccccc1 (stereo unspecified)	·	·	-1	·	·	3
CCOc1ccccc1C=NNc1ccnc(=O)[nH]1	·	·	1	·	·	2
CC(=O)Oc1c(C)cc(Cl)cc1C(=O)Nc1ccc([N+](=O)[O-])cc1Cl	-4	5	96*	0	-102	98*
O=[N+]([O-])c1cc2c(cc1C=Nn1c(-c3ccccn3)n[nH]c1=S)OCO2	·	·	11	·	·	-4
CSC(=S)N/N=C/c1ccccc1	4	257*	·	-4	-14	·
O=P(Nc1ccccc1)(Nc1ccccc1)c1ccccc1	-7	43*	2	-4	-8	3
O=C(O)CCC(=O)c1ccc2sc3ccccc3c2c1	-14	122*	·	6	24	·
O=C(O)c1ccc(C=NNC(=S)NC2CCCCC2)cc1	·	·	6	·	·	0
Cc1cccc(OCC(=O)Nc2ccc3nc(C)sc3c2)c1	-7	-1	3	3	-28	7
NC(N)=NN=Cc1cn(-c2ccccc2)nc1-c1cccs1	·	·	6	·	·	5
CC(C)Cn1c(=O)c(C(=O)Nc2ccccc2S(N)(=O)=O)c(O)c2ccccc21	18	0	62	5	-8	82
C(=NN(c1ccccc1)c1ccccc1)c1ccccn1	·	·	4	·	·	7
COC(=O)C(C)NC(=S)N1CCN(c2c(F)cc3c(=O)c(C(=O)O)cn(C4CC4)c3c2OC)CC1C (stereo unspecified)	-18	0	100*	0	-25	100*
Cc1cc(-c2ccccc2)n(-c2cc(NN=Cc3ccccc3O)ncn2)n1	·	·	101*	·	·	79
COc1ccc(NC(=O)N(C)CC2Oc3ccc(NC(=O)NC4CCCCC4)cc3C(=O)N(C(C)CO)CC2C)cc1 (stereo unspecified)	·	·	-4	·	·	3
